This note sets out measurements from PubChem BioAssay AID2314 (National Center for Advancing Translational Sciences (NCATS), 2010).

The structures appear in SMILES notation. Out of some 300,000 compounds screened, about 37,000 (12%) were called active. Cut-off read from the data, not from the text of the source: active = max response mostly above about 13% (no sharp cut-off); inactive = mostly below about 14%. Many of the other results were omitted from the sample, so actives are more common in it than they were.

The test is described as follows: Cycloheximide Counterscreen for Small Molecule Inhibitors of Shiga Toxin. Note: read at 38.3 µM for the half of the compounds with a filed dose; 0% is about no effect. Particulars: cell reporter, cycloheximide protein synthesis inhibition counterscreen; hits give high values. In general terms: The purpose of a counterscreen is to sort out artefacts and off-target activity.
Consider `CCOc1ccc(NC(=O)CCNC(=O)c2ccc(Br)cc2)cc1`, for which the max response is 17.2% (inactive).
Next, `COc1cccc(NC(=O)CN(C)C(=O)c2ccccc2CCc2ccccc2)c1`: -2.98% (inactive); `NS(=O)(=O)c1ccc(NC(=S)Nc2ccc(Br)c(Cl)c2)cc1`: -1.56% (inactive).
As for `COCCNC(=O)c1ccc2c(c1)ncn2-c1ccc(C)c(Cl)c1`, the max response is -2.44% (inactive).
The same measure for `O=C(Nc1ccc(S(=O)(=O)NCC2CCCO2)cc1)c1ccc(F)cc1` (stereo not drawn): -1.11% (inactive); for `O=C(Nc1c2c(nc3ccccc13)CCCC2)c1ccccc1Br`: -2.17% (inactive); for `CC(C)(C)c1ccc(OC(=O)N2CCCCC2)cc1`: 54.1% (active).
The same measure for `COc1c(C(C)C)oc2cc3oc(=O)ccc3cc12`: 60.5% (active); for `Cc1cccc(CCNS(=O)(=O)c2ccc3c(c2)NC(=O)CO3)c1`: -8.72% (inactive); for `COc1ccc(/C=C2/S/C(=N/N=C3\CC4CCC3(C)C4(C)C)NC2=O)cc1` (stereo not drawn): 8.52% (inactive).
The same measure for `C#CC(CCN1CCCCC1)(OC)c1ccccc1` (stereo not drawn): -1.93% (inactive); for `COc1cc(OC)cc(C(=O)NCC(=O)OCc2csc(-c3ccccc3)n2)c1`: 20.1% (active).
As for `COc1ccc(NC(=O)[C@H](NC(=O)[C@@H]2Cc3ccccc3CN2)c2ccccc2)cc1`, the max response was -1.13% (inactive).
The same measure for `Cc1cc(C)c(C#N)c(SCC(=O)Nc2ccccc2)n1`: 14% (active).
The same measure for `CCCCSc1nnc(-c2ccc(NC(=O)CC)cc2)n1C`: -3.61% (inactive); for `Cc1cccn2c(CN(C)C3CCCc4ccccc43)c(C(=O)N3CCOCC3)nc12` (stereo not drawn): -3.53% (inactive); for `Cc1cc(NC(=O)COc2ccc(Cl)cc2Cl)n(CCC#N)n1`: 43.5% (active).
As to `O=C(CN(CC1CCCO1)C(=O)CNS(=O)(=O)c1ccc(Cl)cc1)NCc1ccccc1` (stereo not drawn), the max response is -3.57% (inactive).
The same measure for `COc1cccc(CC(=O)Nc2nc(-c3ccc(OC)c(OC)c3)cs2)c1`: -5.12% (inactive).
The same measure for `Cc1ccc(C(=O)N/C(=C/C=C/c2ccccc2)C(=O)NCc2ccco2)cc1`: 13.9% (active); for `O=C(Nc1nnc(S(=O)(=O)N2CCOCC2)s1)c1cccc(Br)c1`: 7.79% (inactive); for `O=C(c1ccco1)N1CCN(CCOc2ccccc2)CC1`: 9.67% (inactive).
Next, `COC(=O)c1[nH]c2ccc(Br)cc2c1NC(=O)Oc1ccccc1`: 47% (active).
Consider `COc1ccc(N2CCN(C(=O)CSc3nc4cc(OC)c(OC)cc4cc3C#N)CC2)cc1`, for which the max response was 2.1% (inactive).
The same measure for `COCCn1c(SCC(=O)N2CCCCCC2)nc2c(c1=O)SCC2`: 4.66% (inactive); for `Cn1nccc1C(=O)N1CCCC(C(=O)c2ccc(Oc3ccccc3)cc2)C1` (stereo not drawn): -1.23% (inactive); for `COc1cccc2c(N/N=C/c3ccco3)cc(C)nc12`: 18.9% (inactive).
Turning to `O=c1cc(-c2ccccc2)[nH]c2cc(F)ccc12`, the max response was -3.07% (inactive).
For `O=C(Nc1nnc(SCc2ccccc2)s1)c1ccco1`, the max response is 23.3% (active).
Regarding `COc1cc2ccccc2cc1C(=O)Nc1nc(C)c(C(C)=O)s1`, the max response is 33.8% (active).
The same measure for `Cc1oc2c(F)c(F)c(F)c(F)c2c1S(=O)(=O)Nc1cccc(C(F)(F)F)c1`: 2.32% (inactive); for `COc1cc(OC)cc(C(=O)NC2CCN(C(=O)N3c4ccccc4Sc4ccccc43)CC2)c1`: 9.65% (inactive).
Next, `CC[C@]1(c2ccccc2OC)C(=O)N(C(=O)OC)N1C(=O)OC`: 29.1% (active).
Next, `Cc1onc(C(=O)Nc2ccc3c(c2)OCO3)c1[N+](=O)[O-]`: 30.6% (active); `CCN1CCN(c2ccc(S(=O)(=O)N3CCCCC3)cc2NC(=O)Cc2c(Cl)cccc2Cl)CC1`: 44.2% (active).
With `COCCNC(=O)/C(C#N)=C/c1cccc(OCc2ccccc2)c1`, the max response was 4.87% (inactive).
`COc1ccc(OCc2cn3c(C)cc(C)nc3n2)cc1`: the max response was 17.1% (inactive).
Next, `COCCCNc1nc2c(-c3cccc(C(F)(F)F)c3)nnn2c2ccccc12`: -2.05% (inactive); `CCn1c2ccccc2c2cc(NC(=O)Nc3ccc([N+](=O)[O-])cc3C)ccc21`: 1.99% (inactive).
Next, `CCn1c(SCC(=O)Nc2nccs2)nnc1-c1ccncc1`: -3.78% (inactive); `Cc1cccc(C(=O)OC(C)CN2CCN(C)CC2)c1` (stereo not drawn): 41.3% (active).
Next, `Cc1nn(C)c(C)c1CN(C(=O)CCc1nnc(Cc2c[nH]c3ccccc23)o1)C(C)C`: -2.58% (inactive).
Turning to `Cc1cccc(N2CCN(S(=O)(=O)c3ccc4[nH]c(=O)c(=O)[nH]c4c3)CC2C)c1` (stereo not drawn), the max response is -2.14% (inactive).
Consider `Oc1ccc2nc(Cc3ccccc3)[nH]c2c1`, for which the max response was 20.5% (active).
The same measure for `Cc1sc(NC(=S)NC(=O)c2cccs2)nc1-c1ccc(CC(C)C)cc1`: 9.37% (inactive); for `Cc1ccccc1CC1(CO)CCCN(C(=O)c2cc(-c3ccccc3)no2)C1` (stereo not drawn): 13.4% (inactive); for `CCCN1CCC(=O)N(C(CSc2ccc(OC)cc2)Cc2ccccc2)CC1` (stereo not drawn): 6.9% (inactive).
The same measure for `CCC1CCc2c(sc(NC(C)=O)c2C#N)C1` (stereo not drawn): 14.2% (active); for `CC(c1ccco1)N(C(=O)COc1ccccc1[N+](=O)[O-])c1ccccn1` (stereo not drawn): 20.7% (inactive).
Next, `CCOC(=O)c1c(S(=O)(=O)Nc2ccc(CN3CCC(C)CC3)cc2)c(C)n(C)c1C`: -1.22% (inactive).
As for `CC(c1ccccc1)n1c(NCCCn2ccnc2)nc2c1c(=O)[nH]c(=O)n2C` (stereo not drawn), the max response was -2.03% (inactive).
The same measure for `CCn1c(O)c(N=NC(=O)c2cccc(S(=O)(=O)N3CCCCC3)c2)c2ccccc21`: -2.88% (inactive); for `CCOC(=O)c1c(-c2ccc(-c3ccccc3)cc2)csc1NC(=O)CCC(=O)O`: -2.27% (inactive); for `O=C(Nc1nc2ccc([N+](=O)[O-])cc2s1)c1ccc(S(=O)(=O)N2CCCc3ccccc32)cc1`: -2.29% (inactive).
The same measure for `Cc1cccc(NC(=O)c2nc(S(=O)(=O)Cc3ccccc3)ncc2Cl)c1`: 29% (active); for `N#C[C@]1(S(=O)(=O)c2ccccc2)C[C@@H]2ON=C(c3cccc(Br)c3)[C@@H]2C1`: 0.173% (inactive); for `O=C(Oc1ccc(Br)cc1C(=S)N1CCOCC1)c1cccc([N+](=O)[O-])c1`: -2.16% (inactive).
The same measure for `O=C(NC(=S)N1CCCCC1c1cccnc1)c1ccccc1` (stereo not drawn): 11.6% (inactive); for `Cn1c(=O)c(=O)n(C)c2cc(S(=O)(=O)CCC(=O)N3CCCCC3)ccc21`: -2.58% (inactive); for `Cc1c(-c2ccccc2)cn2c1-c1ccc(C)n1CC2`: -3.8% (inactive).
For the molecule `O=C(N/N=C/c1cccc2cccnc12)[C@H]1C[C@@H]1c1ccccc1`, the max response is 8.61% (inactive).
Next, `Oc1[nH]c2ccc(Br)cc2c1N=Nc1nn[nH]n1`: 1.76% (inactive).
Next, `O=C(c1ccc(S(=O)(=O)c2ccccc2)cc1)N1CCCCCC1`: -1.02% (inactive).
